Measured values from PubChem BioAssay (EPA / NIEHS).
The source made the active and inactive calls. Rule for the calls: active = hit-call score of the fitted dose curve at least 0.9, where 1 is the maximum; inactive = score below 0.9.

Key:
Conditions in all cases: mRNA level, 48 h; actives raise or lower the signal
[1] = read-out: Bcl-2 (BID) gene, BID (gene 637); experiment: LTEA_HepaRG_BID: Life Technologies and Expression Analysis (LTEA) Assay for Bcl-2 (BID) gene using HepaRG (AID 2283476)
Procedure, shortened: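 Cells are plated, cultured 48 h, switched to serum-free induction medium, then dosed 48 h (100 uM top, half-log steps, 0.5% DMSO). RNA is isolated and BID expression read by qRT-PCR.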

[2] = read-out: Caspase-3 (Homo sapiens) (UniProt P42574); experiment: LTEA_HepaRG_CASP3: Life Technologies and Expression Analysis (LTEA) Assay for cysteine-aspartic acid protease (CASP3) using HepaRG (AID 2283477)
Procedure, shortened: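 Differentiated HepaRG cells, plated 48 h, were treated in duplicate in serum-free induction medium for 48 h with eight half-log concentrations up to 100 uM in 0.5% DMSO. CASP3 mRNA measured by qRT-PCR, normalized to ACTB, GAPDH, POLR2A.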

[3] = read-out: Cytochrome P450 (CYP24A1), CYP24A1 (gene 1591); experiment: LTEA_HepaRG_CYP24A1: Life Technologies and Expression Analysis (LTEA) Assay for Cytochrome P450 (CYP24A1) using HepaRG (AID 2283478)
Procedure, shortened: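 HepaRG cells plated 48 h, then exposed in duplicate in serum-free induction medium for 48 h to 8-point half-log series from 100 uM in 0.5% DMSO. CYP24A1 mRNA by Fluidigm qRT-PCR, normalized to ACTB, GAPDH, POLR2A; bidirectional fit versus DMSO.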

[4] = read-out: Cytochrome P450 (CYP1A2), CYP1A2 (gene 1544); experiment: LTEA_HepaRG_CYP1A2: Life Technologies and Expression Analysis (LTEA) Assay for Cytochrome P450 (CYP1A2) using HepaRG (AID 2283479)
Procedure, shortened: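 Differentiated human HepaRG cells in serum-free induction medium exposed 48 hours in duplicate to 8 half-log concentrations from 100 uM, 0.5% DMSO. CYP1A2 mRNA quantified by qRT-PCR, normalized to ACTB, GAPDH and POLR2A; bidirectional fitting versus DMSO.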

[5] = read-out: cysteine-aspartic acid protease (CASP8), CASP8 (gene 841); experiment: LTEA_HepaRG_CASP8: Life Technologies and Expression Analysis (LTEA) Assay for cysteine-aspartic acid protease (CASP8) using HepaRG (AID 2283480)
Procedure, shortened: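 Concentration-response in duplicate up to 100 uM (half-log steps, 0.5% DMSO) on differentiated HepaRG cultures for 48 h. Expression change of CASP8 mRNA is determined by TaqMan qRT-PCR with housekeeping-gene normalization.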

[6] = read-out: Cytochrome P450 (CYP2B6), CYP2B6 (gene 1555); experiment: LTEA_HepaRG_CYP2B6: Life Technologies and Expression Analysis (LTEA) Assay for Cytochrome P450 (CYP2B6) using HepaRG (AID 2283481)
Procedure, shortened: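 Differentiated human HepaRG cells in serum-free induction medium, dosed in duplicate for 48 h over 8 half-log concentrations topping at 100 uM (0.5% DMSO). CYP2B6 mRNA measured by TaqMan qRT-PCR, normalized to ACTB, GAPDH, POLR2A; bidirectional fit versus DMSO.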

[7] = read-out: Cytochrome P450 2C19 (Homo sapiens) (UniProt P33261); experiment: LTEA_HepaRG_CYP2C19: Life Technologies and Expression Analysis (LTEA) Assay for CYP2C19 using HepaRG (AID 2283482)
Procedure, shortened: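 Differentiated HepaRG cells in serum-free induction medium exposed 48 h in duplicate, 8 concentrations from 100 uM by half-log steps in 0.5% DMSO. CYP2C19 mRNA measured by TaqMan qRT-PCR, normalized to ACTB, GAPDH, POLR2A. Bidirectional fit versus DMSO.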

[8] = read-out: CYP2C8 (gene 1558); experiment: LTEA_HepaRG_CYP2C8: Life Technologies and Expression Analysis (LTEA) Assay for CYP2C8 using HepaRG (AID 2283483)
Procedure, shortened: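 This is a transcriptional endpoint in HepaRG cultures: 48 h exposure, highest concentration 100 uM. CYP2C8 mRNA is quantified by TaqMan qRT-PCR.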

[9] = read-out: CYP2C9 (gene 1559); experiment: LTEA_HepaRG_CYP2C9: Life Technologies and Expression Analysis (LTEA) Assay for CYP2C9 using HepaRG (AID 2283484)
Procedure, shortened: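 Eight-point concentration-response (highest 100 uM, half-log dilutions) in HepaRG cells for 48 h; CYP2C9 expression by qRT-PCR normalized to ACTB, GAPDH, POLR2A. Bidirectional fit, DMSO baseline.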

[10] = read-out: CYP2E1 (gene 1571); experiment: LTEA_HepaRG_CYP2E1: Life Technologies and Expression Analysis (LTEA) Assay for CYP2E1 using HepaRG (AID 2283485)
Procedure, shortened: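 Readout is qRT-PCR of CYP2E1 mRNA, normalized to three housekeeping genes and fitted bidirectionally against 0.5% DMSO. HepaRG cells were dosed 48 h at eight concentrations, highest 100 uM with half-log dilutions.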

[11] = read-out: CYP4A11 (gene 1579); experiment: LTEA_HepaRG_CYP4A11: Life Technologies and Expression Analysis (LTEA) Assay for CYP4A11 using HepaRG (AID 2283486)
Procedure, shortened: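 Differentiated HepaRG cells, 48 h after plating, exposed in duplicate for 48 h to 8 half-log concentrations up to 100 uM in 0.5% DMSO in serum-free induction medium. CYP4A11 mRNA measured by TaqMan qRT-PCR, normalized to ACTB, GAPDH and POLR2A.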

[12] = read-out: Cytochrome P450 3A4 (Homo sapiens) (UniProt P08684); experiment: LTEA_HepaRG_CYP3A4: Life Technologies and Expression Analysis (LTEA) Assay for CYP3A4 using HepaRG (AID 2283487)
Procedure, shortened: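 CYP3A4 transcript measured by TaqMan qRT-PCR and normalized to three housekeeping genes after 48 h chemical exposure of human HepaRG cells. Top concentration 100 uM, half-log steps, 0.5% DMSO vehicle; gain or loss fitted against DMSO baseline.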

[13] = read-out: DNA damage-inducible transcript 3 (DDIT3), DDIT3 (gene 1649); experiment: LTEA_HepaRG_DDIT3: Life Technologies and Expression Analysis (LTEA) Assay for DNA damage-inducible transcript 3 (DDIT3) using HepaRG (AID 2283488)
Procedure, shortened: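 Cells are human HepaRG liver cells treated for 48 h with eight half-log concentrations up to 100 uM in 0.5% DMSO. Transcript levels come from qRT-PCR normalized to three housekeeping genes, with activity fitted in both directions relative to vehicle.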

[14] = read-out: Pro-epidermal growth factor (Homo sapiens) (UniProt P01133); experiment: LTEA_HepaRG_EGF: Life Technologies and Expression Analysis (LTEA) Assay for Epidermal growth factor (EGF) using HepaRG (AID 2283489)
Procedure, shortened: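 HepaRG cells (~100,000/well, 48 h pre-culture) exposed in duplicate for 48 h in serum-free induction medium to 8 half-log concentrations up to 100 uM in 0.5% DMSO. EGF mRNA by qRT-PCR, normalized to ACTB/GAPDH/POLR2A; bidirectional fit versus DMSO.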

[15] = read-out: Early growth response protein 1 (EGR1) transcription factor, EGR1 (gene 1958); experiment: LTEA_HepaRG_EGR1: Life Technologies and Expression Analysis (LTEA) Assay for Early growth response protein 1 (EGR1) transcription factor using HepaRG (AID 2283490)
Procedure, shortened: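 EGR1 expression change in human HepaRG after 48 h chemical exposure, assessed by housekeeping-normalized qRT-PCR; concentration-response up to 100 uM, fitted in both directions against DMSO controls.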

[16] = read-out: Ezrin (EZR), EZR (gene 7430); experiment: LTEA_HepaRG_EZR: Life Technologies and Expression Analysis (LTEA) Assay for Ezrin (EZR) using HepaRG (AID 2283491)
Procedure, shortened: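 HepaRG, 48 h chemical exposure, 8-pt half-log series from 100 uM, 0.5% DMSO vehicle, duplicates. Read-out: EZR mRNA by TaqMan qRT-PCR (Fluidigm array), housekeeping-normalized; bidirectional curve fit vs DMSO baseline.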

[17] = read-out: Cytochrome P450 3A7 (Homo sapiens) (UniProt P24462); experiment: LTEA_HepaRG_CYP3A7: Life Technologies and Expression Analysis (LTEA) Assay for CYP3A7 using HepaRG (AID 2283492)
Procedure, shortened: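 Differentiated HepaRG cells in serum-free induction medium exposed 48 h in duplicate to 8-point half-log series from 100 uM top in 0.5% DMSO. CYP3A7 mRNA by qRT-PCR, normalized to ACTB/GAPDH/POLR2A, bidirectional fit versus DMSO.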

[18] = read-out: CYP3A5 (gene 1577); experiment: LTEA_HepaRG_CYP3A5: Life Technologies and Expression Analysis (LTEA) Assay for CYP3A5 using HepaRG (AID 2283493)
Procedure, shortened: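 Human HepaRG hepatic cells receive 48 h chemical treatment at eight concentrations (half-log steps from 100 uM) in 0.5% DMSO. Expression of CYP3A5 is quantified by Fluidigm qRT-PCR and normalized to three reference genes.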

[19] = read-out: Cytochrome P450 4A22 (Homo sapiens) (UniProt Q5TCH4); experiment: LTEA_HepaRG_CYP4A22: Life Technologies and Expression Analysis (LTEA) Assay for Cytochrome P450 4A22 (CYP4A22) using HepaRG (AID 2283495)
Procedure, shortened: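 Differentiated HepaRG cells in serum-free induction medium exposed 48 h in duplicate to eight half-log concentrations up to 100 uM in 0.5% DMSO. CYP4A22 mRNA quantified by TaqMan qRT-PCR, normalized to ACTB, GAPDH and POLR2A; bidirectional fit versus DMSO.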

[20] = read-out: Cytochrome P450 7A1 (Homo sapiens) (UniProt P22680); experiment: LTEA_HepaRG_CYP7A1: Life Technologies and Expression Analysis (LTEA) Assay for Cytochrome P450 7A1 (CYP7A1) using HepaRG (AID 2283496)
Procedure, shortened: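 HepaRG, 48 h exposure, 8-pt half-log series from 100 uM, 0.5% DMSO vehicle, duplicates. Readout: TaqMan qRT-PCR mRNA vs three housekeeping genes; bidirectional curve fit against DMSO baseline.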

Measured: AC50

Caspase-3 (Homo sapiens), sequence (P42574 whole entry, looked up): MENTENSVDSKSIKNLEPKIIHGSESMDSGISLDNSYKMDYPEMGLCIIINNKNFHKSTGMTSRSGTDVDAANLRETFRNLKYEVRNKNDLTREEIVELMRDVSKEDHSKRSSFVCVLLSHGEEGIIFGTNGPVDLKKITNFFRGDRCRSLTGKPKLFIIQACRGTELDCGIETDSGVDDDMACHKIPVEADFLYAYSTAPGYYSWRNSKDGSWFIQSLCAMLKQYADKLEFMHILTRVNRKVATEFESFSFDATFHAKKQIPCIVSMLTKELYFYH
Cytochrome P450 3A7 (Homo sapiens), sequence (P24462 whole entry, looked up): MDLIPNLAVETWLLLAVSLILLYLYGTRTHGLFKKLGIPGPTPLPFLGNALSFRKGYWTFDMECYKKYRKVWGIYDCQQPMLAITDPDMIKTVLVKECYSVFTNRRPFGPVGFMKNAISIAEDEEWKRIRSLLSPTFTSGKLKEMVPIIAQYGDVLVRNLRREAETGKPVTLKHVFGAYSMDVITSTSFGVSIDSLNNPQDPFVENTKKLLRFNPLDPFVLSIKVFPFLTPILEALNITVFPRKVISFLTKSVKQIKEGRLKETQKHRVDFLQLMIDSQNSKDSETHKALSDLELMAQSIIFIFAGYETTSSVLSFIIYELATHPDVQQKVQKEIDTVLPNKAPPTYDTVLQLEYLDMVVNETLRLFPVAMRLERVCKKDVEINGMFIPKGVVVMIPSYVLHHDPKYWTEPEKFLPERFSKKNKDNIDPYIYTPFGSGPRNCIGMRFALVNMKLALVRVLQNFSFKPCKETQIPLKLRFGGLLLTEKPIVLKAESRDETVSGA
Cytochrome P450 2C19 (Homo sapiens), sequence (P33261 whole entry, looked up): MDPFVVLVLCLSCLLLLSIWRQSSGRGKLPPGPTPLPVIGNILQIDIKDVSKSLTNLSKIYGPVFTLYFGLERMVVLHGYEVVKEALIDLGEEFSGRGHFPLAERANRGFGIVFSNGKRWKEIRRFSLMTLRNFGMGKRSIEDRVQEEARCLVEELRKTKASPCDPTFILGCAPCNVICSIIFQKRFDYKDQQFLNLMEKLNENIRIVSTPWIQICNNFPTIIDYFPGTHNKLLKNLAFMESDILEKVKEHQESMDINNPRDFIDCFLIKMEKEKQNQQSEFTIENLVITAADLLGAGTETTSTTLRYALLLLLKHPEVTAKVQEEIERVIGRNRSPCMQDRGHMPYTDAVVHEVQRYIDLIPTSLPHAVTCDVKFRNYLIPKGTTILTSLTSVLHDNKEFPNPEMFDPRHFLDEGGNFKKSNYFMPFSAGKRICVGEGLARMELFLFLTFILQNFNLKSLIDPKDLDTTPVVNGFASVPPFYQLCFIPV
Cytochrome P450 3A4 (Homo sapiens), sequence (P08684 whole entry, looked up): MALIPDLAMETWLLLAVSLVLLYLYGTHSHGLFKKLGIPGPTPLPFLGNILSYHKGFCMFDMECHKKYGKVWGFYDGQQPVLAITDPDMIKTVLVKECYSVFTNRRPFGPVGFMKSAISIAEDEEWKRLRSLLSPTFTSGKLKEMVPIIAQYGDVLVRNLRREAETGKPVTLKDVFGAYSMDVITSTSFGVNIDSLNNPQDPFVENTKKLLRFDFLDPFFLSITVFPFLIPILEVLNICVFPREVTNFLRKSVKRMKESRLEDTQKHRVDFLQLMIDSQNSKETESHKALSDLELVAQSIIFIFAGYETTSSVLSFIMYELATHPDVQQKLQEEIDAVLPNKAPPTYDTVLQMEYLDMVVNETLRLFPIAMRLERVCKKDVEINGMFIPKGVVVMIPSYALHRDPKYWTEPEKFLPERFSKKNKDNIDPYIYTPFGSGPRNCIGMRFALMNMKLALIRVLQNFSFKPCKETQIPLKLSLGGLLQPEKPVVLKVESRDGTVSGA

O=C(CCl)c1ccccc1
active: [6] 50 µM
inactive: all other assays above

N#CCCCCC#N
active: [6] 50 µM
inactive: all other assays above

O=[N+]([O-])c1ccc(Cl)cc1
inactive: all assays above
